Compounds with a hit are over-represented: about 3.4% of the library has one in this group of screens.
PTPN22 act = activators of human LYP (PTPN22) phosphatase. Q9Y2R2. recombinant LYP, DiFMUP fluorescence; 0 = plate median, 100 = signal doubled. activation, % at 2 µM. actives 0.11% (n = 96,000);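 active = activation at 2 µM above a set limit, the mean plus 5 SD, cut at about 37% in these data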
Target sequence (Q9Y2R2 whole entry, looked up): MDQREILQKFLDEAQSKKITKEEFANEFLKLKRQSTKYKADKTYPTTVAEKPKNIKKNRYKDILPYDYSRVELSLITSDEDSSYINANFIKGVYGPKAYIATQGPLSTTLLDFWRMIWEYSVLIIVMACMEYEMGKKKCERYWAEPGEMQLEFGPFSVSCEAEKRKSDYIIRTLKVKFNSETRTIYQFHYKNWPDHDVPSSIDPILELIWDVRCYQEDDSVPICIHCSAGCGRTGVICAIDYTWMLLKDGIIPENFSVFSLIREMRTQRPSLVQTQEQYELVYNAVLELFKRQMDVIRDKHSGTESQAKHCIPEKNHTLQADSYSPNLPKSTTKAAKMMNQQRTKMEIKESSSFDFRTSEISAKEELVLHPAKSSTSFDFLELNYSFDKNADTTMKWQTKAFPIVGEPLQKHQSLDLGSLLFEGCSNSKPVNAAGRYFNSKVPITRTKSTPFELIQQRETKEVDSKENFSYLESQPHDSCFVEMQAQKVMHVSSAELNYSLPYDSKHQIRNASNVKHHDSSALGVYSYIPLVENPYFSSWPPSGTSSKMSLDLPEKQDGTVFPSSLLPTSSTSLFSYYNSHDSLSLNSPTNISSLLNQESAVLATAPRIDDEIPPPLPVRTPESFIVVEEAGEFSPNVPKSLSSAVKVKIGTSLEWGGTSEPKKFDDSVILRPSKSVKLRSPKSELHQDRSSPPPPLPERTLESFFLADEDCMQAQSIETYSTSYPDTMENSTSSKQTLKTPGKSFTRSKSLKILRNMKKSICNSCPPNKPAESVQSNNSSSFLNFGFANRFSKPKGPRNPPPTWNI
ERa SRC1 pot = enhances coactivator binding to human estrogen receptor alpha. P03372. coactivator binding (% of control), % at 25.6 µM. TR-FRET ERalpha-LBD/SRC-Cy5 coactivator binding, 2 h; 100 = basal binding, no effect. AID 639. actives 1.3% (n = 86,000); in the data active = activity above about 200%;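 note: binding measured in presence of low estradiol as agonist stimulus; 0% = peptide alone without receptor and 100% = receptor with peptide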
ERb coact inh = ER-beta (human) coactivator binding inhibition. TR-FRET ER-beta LBD / SRC1-Cy5 peptide binding; receptor agonist-loaded with 1 µM estradiol. inhibition, % at 25.6 µM. actives 1.3% (n = 86,000). AID 633;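 active = compounds whose percent inhibition of the receptor-coactivator binding signal exceeds about 50% in the single-dose screen, limit read from the data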;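 note: 0% = receptor plus peptide wells without compound and 100% = peptide-only wells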
FAK inh = inhibitors of human focal adhesion kinase; biochemical FAK kinase activity assay; inhibition, %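 (tested at 7 µM)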; actives 0.84% (n = 97,000); in the data active = inhibition above about 19%;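 note: 0% = DMSO and 100% = reference compound high control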
LYP inh 2 = blocks human PTPN22 phosphatase activity. recombinant LYP catalytic domain, DiFMUP fluorescence. inhibition, % at 2 µM. actives 0.21% (n = 96,000). AID 640;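 active = inhibition at 2 µM at or above a set limit, the screen mean plus 3 SD, cut at about 24% in these data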;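 note: 0% = DMSO with enzyme and 100% = enzyme fully blocked by orthovanadate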
ERa coact inh = blocks coactivator binding to human estrogen receptor alpha; P03372; TR-FRET ER-alpha LBD / SRC-1 peptide, estradiol-bound; inhibition, % at 25.6 µM; actives 1.7% (n = 86,000); AID 629; in the data active = inhibition above about 50%;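 note: 0% = receptor plus peptide control and 100% = peptide only without receptor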
* hit, by the source's call; . = no result given; + = active, no number; [ ] = remark or other dose.

SMILES | PTPN22 act | ERa SRC1 pot | ERb coact inh | FAK inh | LYP inh 2 | ERa coact inh
O=C(NCc1ccco1)c1cc2sccc2n1Cc1ccccc1 | -4 | 104 | 2 | 2 | 1 | 20
Cc1cccc(NC(=O)CSc2ncnc3c2oc2ccccc23)c1 | -3 | 395*[fluorescence artefact?] | 58*[fluorescence artefact?] | -239 | 0 | 50*[fluorescence artefact?]
CCOc1ccc(-c2nnn(CC(=O)c3ccc4c(c3)OCCO4)n2)cc1 | -4 | 213* | -21 | -6 | 2 | -11
c1ccc(C2=Nc3ccccc3SC2c2nc3ccccc3[nH]2)cc1 (configuration not stated) | 1 | 76 | -1 | -1 | 2 | 3
CCC(=O)Nc1c(C#N)c2nc3ccccc3nc2n1-c1ccccc1C | . | 124 | 18 | . | . | 7
Cc1cc(NC(=O)CSc2nnc3c(C)cc4cc5c(cc4n23)OCO5)no1 | . | 171 | 26 | . | . | 52*[fluorescence artefact?]
CCOC(=O)c1cnn(-c2nc(-c3cccc(F)c3)cs2)c1C(F)(F)F | -7 | . | . | -8 | 10 | .
CC(=O)Nc1ccc(C(=O)OCC(=O)N(Cc2ccccc2)C(C)(C)C)cc1 | 4 | . | . | 2 | -4 | .
COC(=O)c1ccc(S(=O)(=O)N(Cc2cc3cc4c(cc3[nH]c2=O)OCO4)C2CCCCC2)cc1 | . | 306* | -4 | . | . | 4
COc1ccc(-c2nc(Cn3c(SCc4ccc(F)cc4)nc4ccncc43)c(C)o2)cc1OC | -8 | 188 | 27 | -4 | 5 | 42
CN1CCN(c2nc(C#N)cc(-c3ccccc3)n2)CC1 | 3 | 101 | -7 | 0 | 3 | -5
CCCCCCC1NC(C(=O)O)CS1 (configuration not stated) | -5 | . | . | 6 | 7 | .
C=CCc1ccc(OCCOc2cccc3ccc(C)nc23)c(OC)c1 | -6 | . | . | 1 | 6 | .
O=C(Cn1nc(Cl)nc1Cl)c1cc2ccccc2oc1=O | -6 | 81 | 37 | 7 | 3 | 55*[fluorescence artefact?]
COC(=O)CSc1nc2cc(C)cc(C)c2cc1C#N | 0 | 210* | 10 | -5 | 1 | 1
N#Cc1c(NC(=O)CN2CCN(S(=O)(=O)c3ccc4c(c3)OCCO4)CC2)sc2c1CCC2 | 5 | 27 | 53*[fluorescence artefact?] | 12 | -6 | 69*[fluorescence artefact?]
NC(=O)c1sc2cc(C(F)(F)F)cnc2c1-c1cccs1 | -2 | 111 | 3 | 1 | 3 | 0
Cc1cc(NC(=O)c2ccccc2F)n(-c2nc3ccccc3[nH]2)n1 | -4 | 184 | 52*[fluorescence artefact?] | 3 | 2 | 53*[fluorescence artefact?]
CN1CCN(C(=O)c2ccc3c(c2)OCCO3)CC1 | 1 | 104 | 0 | -1 | -1 | -2
Cn1c(=O)c2c(nc(Br)n2CC(=O)c2cccs2)n(C)c1=O | 9 | 101 | -7 | 2 | -6 | -6
Cc1csc(C(C#N)C(=O)c2ccncc2)n1 (configuration not stated) | . | 65 | 63* | . | . | 32
CCOc1ccc2cc(/C=C/C(=O)c3ccco3)c(Cl)nc2c1 | 3 | 77 | 15 | 1 | -3 | 17
COc1cccc2sc(Nc3nnc(-c4ccc(F)cc4)o3)nc12 | 4 | 74 | 25 | 4 | -7 | 65*
COc1ccc2nc(NC(=O)c3ccoc3C)sc2c1 | 10 | 101 | 4 | 0 | -13 | 3
CCCCn1c2nc3ccccc3nc2c2c(=N)oc(C)nc21 | . | 314*[fluorescence artefact?] | 32 | . | . | 7
SMILES | PTPN22 act | ERa SRC1 pot | ERb coact inh | FAK inh | LYP inh 2 | ERa coact inh
Cc1ccccc1NC(=O)c1cccc2nccnc12 | 0 | 93 | 1 | 5 | -3 | 2
COc1ccc(CN(CC2CCCO2)C(=O)CN2C(=O)COc3ccccc32)cc1OC (configuration not stated) | -2 | 113 | -8 | -1 | 5 | -11
O=C(c1cc(C2CC2)on1)N1CCN(c2ccc(F)cc2)CC1 | -4 | . | . | -10 | 2 | .
c1cnc(N2CCN(c3nc4ccccc4n4cnnc34)CC2)nc1 | -11 | 96 | 1 | 1 | 8 | 0
COc1nc(-c2ccc(C)cc2)ccc1-c1noc(-c2ccco2)n1 | -2 | 237* | 4 | -6 | 0 | 1
COc1ccc(NC(=O)CSc2nnc(-c3cccs3)n2-c2ccccc2)cc1 | -8 | 323*[fluorescence artefact?] | 4 | -28 | 8 | 16
COc1ccc2nc3oc(C(=O)N4CCN(c5cccc(Cl)c5)CC4)cc3cc2c1 | -12 | 113 | 35 | -2 | 10 | 62*[fluorescence artefact?]
Cc1ccc(N2C(=O)C(Cl)=C(NCc3ccccc3)C2=O)c(C)c1 | 12 | 94 | -4 | -3 | -10 | -4
Cc1sc2ncnc(NCCc3ccc(S(N)(=O)=O)cc3)c2c1C | -4 | . | . | 3 | 3 | .
CNc1nnc(-c2cc3cc(Cl)ccc3oc2=O)s1 | -2 | 183 | 49 | 12 | 4 | 66*
CCOC(=O)Cc1c(C)nc2c(-c3ccc(Cl)cc3)c[nH]n2c1=O | . | 118 | -16 | . | . | -6
Cc1ccc2c(COC(=O)c3n[nH]c4ccccc34)cc(=O)oc2c1 | . | 200* | 15 | . | . | 16
O=C(Nc1nccs1)c1cccc(NC(=O)c2ccco2)c1 | 13 | 93 | 11 | 4 | -14 | 15
CCCCCCCCCCOC(=O)c1csc2nnsc12 | -6 | 104 | 0 | 2 | 8 | -8
CCOC(=O)N1CCN(C(=O)c2ccc3c(=O)n(CCC4=CCCCC4)c(=S)[nH]c3c2)CC1 | -16 | 208* | 31 | -4 | 17 | 26
Cc1cccn2c(=O)c3cc(C(=O)Nc4ccc(N(C)C)cc4)n(C)c3nc12 | . | 22 | 62*[fluorescence artefact?] | . | . | 96*[fluorescence artefact?]
CCCCN1C2=C(C(=O)CCC2)C(c2ccc(Cl)c(Cl)c2)C2=C1c1ccccc1C2=O (configuration not stated) | -6 | . | . | 8 | 9 | .
COc1ccc(-c2ccc(-c3noc(-c4cccc(OC)c4)n3)c(OC)n2)cc1 | -3 | . | . | 2 | 1 | .
Cn1c(Br)nc2c1c(=O)n(CC(O)COc1ccccc1)c(=O)n2C (configuration not stated) | 0 | 117 | -11 | -4 | -3 | -3
Cn1nc(C(=O)Nc2cccc(C(F)(F)F)c2)c2ccccc2c1=O | 1 | . | . | 0 | -2 | .
O=C(Nc1ccc(N2CCOCC2)cc1)C1CCCN(S(=O)(=O)c2cccc(C(F)(F)F)c2)C1 (configuration not stated) | 7 | 104 | 85*[fluorescence artefact?] | 2 | -9 | -4
CCC(C)Sc1nnc(CSc2nc3nc(C)cc(C)n3n2)o1 (configuration not stated) | 6 | . | . | 1 | -1 | .
CSc1ccc(Cl)c(C(=O)OCC(=O)NCc2ccco2)c1 | -9 | 142 | 47 | 11 | 9 | 52*[fluorescence artefact?]
O=C(Nc1ccc(-c2nc3ncccc3o2)cc1)c1ccc(Br)o1 | -5 | 269*[fluorescence artefact?] | -10 | 15 | 11 | 41
Nc1ncncc1-c1ccc([N+](=O)[O-])cc1 | 12 | . | . | -6 | -8 | .

Screening data from PubChem.
